Experimental data reported in PubChem BioAssay.
Calls of active or inactive are those of the source.

test system: not listed separately; assay: budding yeast growth modifiers under rapamycin – strain BY4716, OD600, 96 h, primary screen (AID 1091); note: test concentration not given here; conditions: S. cerevisiae BY4716 + rapamycin, higher = more signal, called active from +8 up or from −8 down

Compound	z-score
[N-]=[N+]=NCc1ccccc1C[C@@]1(C(=O)NCc2ccccc2)N=C(c2ccc(OCCCO)cc2)O[C@@H]1c1ccccc1N=[N+]=[N-]	6.91 (inactive)
[N-]=[N+]=NCc1ccccc1C[C@@]1(C(=O)N2CCOCC2)N=C(c2ccc(OCCCO)cc2)O[C@@H]1c1ccccc1	33 (active)
COc1ccc(NC(=O)O[C@H]2[C@H](OC(=O)Nc3ccccc3)[C@H](OC(=O)Nc3ccccc3)[C@@H](OC)O[C@@H]2CO)cc1	3.25 (inactive)
COCCOC(=O)N1C(=O)[C@@]2(c3ccccc31)[C@H](C(=O)N1CCN(c3ncccn3)CC1)[C@H]1C(=O)O[C@H](c3ccccc3)[C@H](c3ccccc3)N1[C@@H]2c1ccc(O)cc1	1.72 (inactive)
CCCCO[C@H]1C[C@H]2C(I)=C[C@@H]1C(=O)[C@]21CO1	-1.68 (inactive)
COc1ccc(CN(C2=CC[C@@]3(C(N)=O)C(=O)C(Cl)=C(Cl)C(=O)[C@@]3(C#N)C2)S(=O)(=O)c2ccc(Br)cc2)cc1	-0.266 (inactive)
CCCCN1CC=CC23O[C@@H]4/C=C\CCC(C)OC(=O)C4[C@H]2C(=O)N(C(CO)C(C)C)[C@@H]3C1=O (stereo not given in full)	-0.528 (inactive)
[N-]=[N+]=NCc1ccccc1C[C@]1(C(N)=O)N=C(c2ccc(OCCCO)cc2)O[C@H]1c1ccccc1	2.34 (inactive)
C=CCNC(=O)[C@H]1[C@@H]2C(=O)O[C@@H](c3ccccc3)[C@@H](c3ccccc3)N2[C@@H](c2ccc(O)cc2)[C@]12C(=O)Nc1ccc(C#CC3(O)CCCCCC3)cc12	0.335 (inactive)
NCCCCCNC(=O)[C@@H]1C[C@@H]2C(=O)NCC(=O)N2[C@@H]1c1cccc(OCCO)c1	0.267 (inactive)

target: Torsin-1A-interacting protein 2 (Homo sapiens) (UniProt Q8NFQ8); assay: small molecules binding lysate-expressed LULL1 – cell lysate, human LULL1 lysate, 635/667 nm fluorescence, primary screen (AID 1092); conditions: small-molecule microarray, hLULL1 lysate binding, 635 nm fluorescence; higher = more signal;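 note: probe is lysate of COS7 cells overexpressing human LULL1; score merges per-feature 667 nm fluorescence with signal-to-noise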
Sequence (Q8NFQ8 whole entry, looked up): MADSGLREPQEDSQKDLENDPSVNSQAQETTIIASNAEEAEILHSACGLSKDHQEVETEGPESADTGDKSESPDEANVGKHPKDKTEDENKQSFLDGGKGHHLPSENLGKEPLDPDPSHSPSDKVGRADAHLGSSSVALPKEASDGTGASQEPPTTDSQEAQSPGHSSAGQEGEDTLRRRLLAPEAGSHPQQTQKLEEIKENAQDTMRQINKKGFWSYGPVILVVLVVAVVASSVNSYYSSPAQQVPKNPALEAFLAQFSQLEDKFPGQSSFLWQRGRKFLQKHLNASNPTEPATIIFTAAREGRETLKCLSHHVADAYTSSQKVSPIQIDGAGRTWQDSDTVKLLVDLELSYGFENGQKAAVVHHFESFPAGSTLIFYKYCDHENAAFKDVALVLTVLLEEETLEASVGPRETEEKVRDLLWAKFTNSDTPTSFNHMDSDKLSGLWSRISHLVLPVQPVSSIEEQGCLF

Compound	composite z-score
COc1cc2c(cc1OC)CN(C(=O)[C@@H]1[C@H]3C(=O)O[C@H](c4ccccc4)[C@H](c4ccccc4)N3[C@H](c3ccc(OCCO)cc3)[C@@]13C(=O)Nc1ccc(C#CC4(O)CCCCCC4)cc13)CC2	3.19
C=C(/C(=C/C[C@H](OC(C)=O)c1cccc(OCCO)c1)c1cnc2ccccc2c1)C(C)C	1.03
OCCCC1=CC(c2ccc(CN3CCCC3)cc2)N(Cc2sc3ccccc3c2Cl)CC1 (stereo not given)	1.22
CCOC(=O)C[C@H]1[C@H](OC(=O)c2ccccc2-c2ccccc2)[C@@H](NC(=O)C2CCCCC2)c2cc(OCCCO)ccc2N1C(=O)Cc1ccc(OC)cc1	0.735
CN1C(=O)C2C=CC(C(O)c3cccc4ccccc34)N(N3CCCCC3)C2C1=O (stereo not given)	2.86
CC1=C([C@H](O)CCc2ccccc2)[C@H](CO)[C@@H]2C(=O)N(C)C(=O)[C@@H]2C1	1.07
O=C1O[C@@H](c2ccccc2)[C@@H](c2ccccc2)N2[C@@H](c3ccc(OCCO)cc3)[C@]3(C(=O)Nc4ccccc43)[C@@H](C(=O)O)[C@H]12	3.09
C=C(/C(=C/C[C@@H](OC(C)=O)c1cccc(OCCO)c1)c1cc(C(=O)OC)ccc1OC)C(C)C	1.69
CCOC(=O)C[C@H]1[C@H](OC(=O)c2cc3ccccc3oc2=O)[C@@H](NC(=O)c2ccc(-c3ccccc3)cc2)c2cc(OCCCO)ccc2N1C(=O)c1ccc2ccccc2n1	1.92
CC[C@H]1C2=C3C(CC[C@H]4C(OCc5ccc(F)cc5C(F)(F)F)OC[C@](C)([C@@H]34)N(C(=O)OC(C)(C)C)C2)C(COC)C1COC (stereo not given in full)	1.68
C=CCOC(=O)[C@H]1[C@@H]2C(=O)O[C@@H](c3ccccc3)[C@@H](c3ccccc3)N2[C@@H](c2ccc(OCCOC(=O)[C@H]3C[C@H]4C(=O)N[C@@H](CCCCNC(C)=O)C(=O)N4[C@H]3c3ccc(O)cc3)cc2)[C@]12C(=O)Nc1ccccc12	2.27
[N-]=[N+]=Nc1ccccc1[C@@H]1OC(c2ccc(OCCCO)cc2)=N[C@]1(Cc1ccccc1)C(=O)NCC(O)CO (stereo not given in full)	2.65
COc1ccc(C(O)C2C=CC3C(=O)N(c4ccccc4)C(=O)C3N2Nc2ccc([N+](=O)[O-])cc2)cc1 (stereo not given)	3.09
O=C1OCC=C[C@H]2OC34C=CCN(Cn5nnc6ccccc65)C(=O)[C@H]3N(CCCO)C(=O)[C@@H]4[C@@H]12 (stereo not given in full)	0.433
CCC[C@@H]1C[C@@]1(CCC)[C@@H](NC(=O)OCc1ccccc1)c1ccc(-c2ccccc2)cc1	0.543
CC(C)(C)OC(=O)CC[C@@]1(C(=O)NCc2ccccc2)N=C(c2ccc(OCCCO)cc2)O[C@@H]1c1ccccc1N=[N+]=[N-]	3.25
COCCCNC(=O)[C@]1(CCS(=O)(=O)c2ccccc2)N=C(c2ccc(OCCCO)cc2)O[C@@H]1c1ccccc1CN=[N+]=[N-]	3.47
C=C(COC)/C(=C/C[C@H](OC(=O)c1ccncc1)c1ccccc1OCCO)c1cnc2ccccc2c1	2.94

Compound	composite z-score
O=C(NCC(F)(F)F)[C@@H]1c2ccccc2C(=O)N(Cc2cc(F)cc(C(F)(F)F)c2)[C@H]1c1ccc(CO)cc1	2.29
Cc1ccccc1C(O)C1C=CC2C(=O)N(C)C(=O)C2N1N(c1ccccc1)c1ccccc1 (stereo not given)	-0.604
COCCOC(=O)N1C(=O)[C@@]2(c3cc(C#CC4=CCCCC4)ccc31)[C@H](C(N)=O)[C@H]1C(=O)O[C@H](c3ccccc3)[C@H](c3ccccc3)N1[C@@H]2c1ccccc1OCCO	2.75
C[N+](C)(C)CCCCCCNC(=O)[C@H]1C[C@H]2C(=O)NCC(=O)N2[C@H]1c1ccc(O)cc1	2.88
O=C1OCC=C[C@H]2OC34C=CCN(Cc5ccccc5)C(=O)[C@H]3N(CCCCCCO)C(=O)[C@@H]4[C@@H]12 (stereo not given in full)	1.76
COc1ccc(-c2nc(-c3ccccc3)c3c(c2C)CO[Si]3(C(C)C)C(C)C)cn1	0.498
COCCOC(=O)N1C(=O)[C@@]2(c3cc(C#CC4(O)CCCCCC4)ccc31)[C@H](c1ccc(O)cc1)N1[C@H](c3ccccc3)[C@H](c3ccccc3)OC(=O)[C@H]1[C@@H]2C(=O)NC[C@H](O)c1ccccc1	1.18
[N-]=[N+]=NCc1ccccc1C[C@@]1(C(=O)NCc2ccccc2)N=C(c2ccc(OCCCO)cc2)O[C@@H]1c1ccccc1N=[N+]=[N-]	2.88
[N-]=[N+]=NCc1ccccc1C[C@@]1(C(=O)N2CCOCC2)N=C(c2ccc(OCCCO)cc2)O[C@@H]1c1ccccc1	3.33
COc1ccc(NC(=O)O[C@H]2[C@H](OC(=O)Nc3ccccc3)[C@H](OC(=O)Nc3ccccc3)[C@@H](OC)O[C@@H]2CO)cc1	2.66
COCCOC(=O)N1C(=O)[C@@]2(c3ccccc31)[C@H](C(=O)N1CCN(c3ncccn3)CC1)[C@H]1C(=O)O[C@H](c3ccccc3)[C@H](c3ccccc3)N1[C@@H]2c1ccc(O)cc1	2.25
CCCCO[C@H]1C[C@H]2C(I)=C[C@@H]1C(=O)[C@]21CO1	-1.03
COc1ccc(CN(C2=CC[C@@]3(C(N)=O)C(=O)C(Cl)=C(Cl)C(=O)[C@@]3(C#N)C2)S(=O)(=O)c2ccc(Br)cc2)cc1	3.31
CCCCN1CC=CC23O[C@@H]4/C=C\CCC(C)OC(=O)C4[C@H]2C(=O)N(C(CO)C(C)C)[C@@H]3C1=O (stereo not given in full)	2.77
[N-]=[N+]=NCc1ccccc1C[C@]1(C(N)=O)N=C(c2ccc(OCCCO)cc2)O[C@H]1c1ccccc1	3.32
C=CCNC(=O)[C@H]1[C@@H]2C(=O)O[C@@H](c3ccccc3)[C@@H](c3ccccc3)N2[C@@H](c2ccc(O)cc2)[C@]12C(=O)Nc1ccc(C#CC3(O)CCCCCC3)cc12	3.03
NCCCCCNC(=O)[C@@H]1C[C@@H]2C(=O)NCC(=O)N2[C@@H]1c1cccc(OCCO)c1	1.32
